“And” between values parts separate entries of the source, which are not always exact repeats. Equal entries are not always repeated. Inconclusive results are not listed. Entries that show only a call come without a potency. The source made the active and inactive calls. Calls follow the shape of the dose curve; as a rule, active = well fitted cell-killing curve with a large enough effect in the repeat runs (not every such curve was filed as active); inconclusive = weak or mixed curves, or effect the other way; inactive = no such curve, though single readings can be large or run the other way.
Potency is read from the fitted curve at half-maximal effect.

The nature of this experiment: qHTS assay to identify small molecule antagonists of the farnesoid-X-receptor (FXR) signaling pathway - cell viability counter screen (AID 743221). Also: nearly all actives have a fitted effect of over 50% in size. The settings on record: FXR-bla HEK293T viability, CellTiter-Glo luminescence, 16 h; series mostly up to 62.6 µM. An excerpt: National Center for Advancing Translational Sciences [NCATS]
NIH Chemical Genomics Center [NCGC]
U.S. Environmental Protection Agency [EPA]
National Institutes of Environmental Health Sciences [NIEHS]
National Toxicology Program [NTP]
U.S. Food and Drug Administration [FDA]
The farnesoid-X-receptor (FXR), a nuclear hormone receptor, is highly expressed in liver, intestine, kidney and adrenal cortex. Natural ligands of FXR are the bile acids (Cholic acid, Chenodeoxy cholic acid etc). FXR is an important regulator of diverse metabolic pathways, including the bile acid homeostasis, lipid and glucose metabolisms. FXR regulates the expression of target genes by binding either as a monomer or as a heterodimer with the retinoid X receptor (RXR). Numerous studies have reported that FXR exerts protective function during cholestasis, diabetes, liver regeneration, and cancer. To identify compounds that inhibit FXR signaling, GeneBLAzer FXR-UAS-bla HEK 293T cell line (Invitrogen, Carlsbad, CA) containing a beta-lactamase reporter gene under the control of a UAS response element was used to screen the Tox21 10K compound library. The cytotoxicity of the Tox21 compound library against the FXR-bla cell line was tested in parallel by measuring the cell viability using CellTiter-Glo assay in the same wells.
Tox21 Assay Protocol Summary:
FXR-bla cells were dispensed at 5000 cells/5uL/well in 1536-well black wall/clear bottom plates using a Multidrop Combi (Thermo Fisher Scientific, Waltham, MA) dispenser. After the assay plates were incubated at 37 C and 5% CO2 for 5 h, 23 nL of compounds dissolved in DMSO, positive controls or DMSO only was transferred to the assay plate by a Pintool station (Kalypsys, San Diego, CA), followed by addition of 1 uL Chenodeoxycholic acid (50 uM, final concentration in the wells). The assay plates were incubated at 37C for 16 h. After 1 uL of LiveBLAzerTM B/G FRET substrate was added using a Bioraptr Flying Reagent Dispenser (FRD) workstation (Beckman Coulter, Indianapolis, IN), the plates were incubated at room temperature for 2 h, and fluorescence intensity was measured by an Envision plate reader (PerkinElmer, Shelton, CT). For cell viability readout that measures cytotoxicity, 4uL/well of CellTiter-Glo reagent was added into the assay plates using a Bioraptr FRD. After 30 min incubation at room temperature, the luminescence intensity in the plates was measured using a ViewLux plate reader (PerkinElmer).
On to `CC(C)c1cccc(C(C)C)c1N1C(=O)c2ccc(O)cc2C1=O`, for which the Potency entry was “inactive”. Take `NCCCCCCNCCCCCCN`: the Potency result is “inactive”. As for `COc1cc(C(=O)NS(=O)(=O)c2ccccc2C)ccc1Cc1cn(C)c2ccc(NC(=O)OC3CCCC3)cc12`, the Potency result was “inactive”. Then `CCN(CC)CCSC(=O)C(c1ccccc1)c1ccccc1`, with “inactive”; and `CCN1CCN(c2cc(-c3ccc(F)cc3)c3c(n2)CCCCCC3)CC1`, with “inactive”.

Turning to `CC=O`, the Potency is 64.5 µM (active). Take `CC(=O)Oc1ccc(C2(c3ccc(OC(C)=O)cc3)C(=O)Nc3ccccc32)cc1`: the Potency result was “inactive”. Then `C1CC(COCC2CO2)CCC1COCC1CO1` (stereo not given), with “inactive”; and `CC(NCCC(c1ccccc1)c1ccccc1)c1ccccc1` (stereo not given), with “inactive”; and `NC(=O)c1ccccc1N`, with “inactive”. Consider `COC(=O)NCCC[Si](OC)(OC)OC`, for which the Potency entry was “inactive”. For `CCCCCCC(C)OC(=O)COc1nc(F)c(Cl)c(N)c1Cl` (stereo not given), the Potency entry was “inactive”. As for `Nc1ncnc2c1ncn2[C@@H]1O[C@H](COP(=O)(O)O)[C@@H](O)[C@H]1O`, the Potency was 13.3 µM (active). As to `Cc1c(-c2ccc(O)cc2)n(Cc2ccc(OCCN3CCCCCC3)cc2)c2ccc(O)cc12`, the Potency was 29.8 µM (active). Then `CCN(CC)CCOc1ccc(C(O)(Cc2ccc(Cl)cc2)c2ccc(C)cc2)cc1` (stereo not given), with 29.8 µM (active); and `NCCCC(O)(P(=O)(O)O)P(=O)(O)O`, with “inactive”.

Regarding `COc1cc(C(C)C)c2c(c1)S(=O)(=O)N(COc1cc(=O)n3cccc(OCCN4CCCCC4)c3n1)C2=O`, the Potency result is “inactive”. As to `C=CC(C)(CCC=C(C)C)OC(=O)/C=C/c1ccccc1` (stereo not given), the Potency result was “inactive”. On to `CCC(C)(C)c1cc(O)c(C(C)(C)CC)cc1O`, for which the Potency result is “inactive”.

As to `C[C@]12CC[C@H]3C(=CCc4cc(O)ccc43)[C@@H]1CCC2=O`, the Potency entry was “inactive”. Consider `CN1[C@@H]2CC[C@H]1CC(OC(=O)C(CO)c1ccccc1)C2` (stereo not given in full), for which the Potency entry is “inactive”. Then `ClC/C=C\CCl`, with “inactive”; and `C=CC(=O)OCCOCC(CC)(COCCOC(=O)C=C)COCCOC(=O)C=C`, with 51 µM (active); and `CN(Cc1cc(Br)cc(Br)c1N)C1CCCCC1`, with “inactive”. As to `COc1ccc(-n2nc(CCC(=O)N(C)O)cc2-c2ccc(Cl)cc2)cc1`, the Potency result is “inactive”.

As for `CC1=C(/C=C/C(C)=C/C=C/C(C)=C/C(=O)Nc2ccc(O)cc2)C(C)(C)CCC1`, the Potency is 56.4 µM (active) and 26.6 µM (active). With `CC(C)=C1CC[C@@H](C)CC1=O`, the Potency result was “inactive”.

On to `CCCCCCCC/C=C/CCCOC(C)=O`, for which the Potency result was “inactive”. With `Clc1ccc(C(Cn2ccnc2)OCc2c(Cl)cccc2Cl)c(Cl)c1` (stereo not given), the Potency was 26.6 µM (active). For the molecule `CN(C)CCCN1c2ccccc2CCc2ccccc21`, the Potency entry was “inactive”. Consider `CCNc1nc(NC(C)CC)nc(OC)n1` (stereo not given), for which the Potency entry is “inactive”. Then `Nc1ccc2cc3ccc(N)cc3nc2c1`, with “inactive”; and `CCCSS/C(CCO)=C(\C)N(C=O)Cc1cnc(C)nc1N`, with “inactive”; and `CCCOc1sc(C(=O)N2CCC(c3cc(CN)ccc3F)CC2)c(C)c1Br`, with 50.4 µM (active). As for `CNC(=O)c1cc(Oc2ccc(NC(=O)Nc3ccc(Cl)c(C(F)(F)F)c3)cc2)ccn1`, the Potency was 29.8 µM (active). With `CCN=C1C=CC(=C(c2ccc(N(CC)CC)cc2)c2ccc(N(CC)CC)cc2)c2ccccc21`, the Potency was 13.7 µM (active).

As to `COC(=O)C1=C(C)NC(C)=C(C(=O)OCCCN2CCC(c3ccccc3)(c3ccccc3)CC2)C1c1cccc([N+](=O)[O-])c1` (stereo not given), the Potency is 26.6 µM (active). Then `CCCCCCCCCCCC(=O)N(CC)CC`, with “inactive”.

With `Cc1cc2c(C(C)C)c(O)c(O)c(C=O)c2c(O)c1-c1c(C)cc2c(C(C)C)c(O)c(O)c(C=O)c2c1O`, the Potency was 16.8 µM (active).

Consider `O[C@@H](c1cc(C(F)(F)F)nc2c(C(F)(F)F)cccc12)[C@H]1CCCCN1`, for which the Potency is 26.6 µM (active).

These data come from PubChem BioAssay (Tox21).
